In PubChem BioAssay (NCATS):
Several values for one entry are separate records, joined by “and”; a condition that tells them apart may be missing. Equal entries are not always repeated. Values without a mark were called inactive. Results filed as inconclusive are left out. A call without a number means that no potency is given here. Activity calls are given as the source filed them. Unless noted, the call rests on the fitted dose curve; in most records, active means well fitted curve in the direction sought with a large enough effect; inconclusive means small, poorly fitted or top-dose-only effect, or another doubt; inactive means no such curve, though single readings can be large; an effect the other way counts as inactive or inconclusive.

Legend:
[1] = target: Arylsulfatase A (Homo sapiens) (UniProt P15289); test: qHTS screen for enhancers of Arylsulfatase A (ASA1): LOPAC Validation Assay (AID 720538)
How it was run: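 First, ASA-I179S fibroblasts from an MLD patient adhered for 6 hrs. Next, compounds were added for 48h. Then pNCS substrate (0.5mM final) with lysis buffer reacted 14h at room temperature before NaOH stop and fluorescence measurement.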

[2] = qHTS for compounds that reverse cellular toxicity of Amyloid beta (A-beta) peptide in yeast: LOPAC Validation Assay (AID 720559); details: Potency: rescue of growth toxicity
How it was run: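 Activity is expressed relative to DMSO and an equimolar ferric chloride/clioquinol mix. Compounds were pinned into medium with A-beta-expressing yeast, grown 48 hr at 30 C, then read by absorbance at 600 nm.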

[3] = qHTS for Activators of Parkin Expression: LOPAC Validation Assay (NLuc Reporter) (AID 720572; further: potency means the concentration at half of the fitted maximal effect)
How it was run: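 Compound effects on Parkin promoter activity were measured as NanoLuc luminescence after 24 h at 37 C. The neuronal reporter line also carried FLuc, which was read first. LOPAC compounds were tested at 7 concentrations, with normalization to DMSO (0%) and positive control (100%).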

[4] = qHTS for Activators of Parkin Expression: LOPAC Validation Assay (FLuc Reporter) (AID 720573; further: potency means the concentration at half of the fitted maximal effect)
How it was run: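 A neuronal cell line harbouring FLuc and NLuc reporters behind the Parkin promoter was exposed to compounds for 24 h. Firefly luciferase signal, measured after 10 min with detection reagent, was scaled to DMSO and positive-control wells.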

[5] = target: T1, Hexokinase-4 (Homo sapiens) + Glucokinase regulatory protein (Homo sapiens) (UniProt P35557+Q14397); test: qHTS assay for inhibitors of recombinant human GCK-GKRP interaction: Diaphorase-coupled assay (AID 743205)
How it was run: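 Inhibitors of the GCK–GKRP complex relieve GKRP suppression of GCK, detected through a G6PDH–diaphorase cascade reducing resazurin. Human GST-GCK and FLAG-GKRP are used at 10 nM with 5 mM glucose and 0.4 mM ATP.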

[6] = target: T1, Hexokinase-4 (Homo sapiens) + Glucokinase regulatory protein (Homo sapiens); test: qHTS assay for inhibitors of recombinant human GCK-GKRP interaction: ADP-Glo assay (AID 743206)
How it was run: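 Pin-transferred compounds meet a 15 nM GST-GCK/15 nM FLAG-GKRP/2 uM S6P mix (dispense concentrations). ATP is then added to 0.4 mM final with 5 mM glucose, and the reaction runs 60 min at room temperature. ADP is quantified luminescently.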

[7] = target: T1, Hexokinase-4 (Homo sapiens) + Glucokinase regulatory protein (Homo sapiens); test: qHTS assay for inhibitors of recombinant human GCK-GKRP interaction: HTRF assay (AID 743207)
How it was run: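 Steps: dispense GCK–GKRP complex (5 nM each, GST- and FLAG-tagged) with 2 uM S6P; pin in compounds; add XL665/Eu-cryptate-labelled antibodies; incubate 60 min at room temperature; read time-resolved FRET at 665 and 615 nm.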

[8] = qHTS Assay for Identifying Gametocytocidal Compounds (AID 743244); further: potency means the concentration at half of the fitted maximal effect;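 on max response: actives lower the fluorescent signal which means gametocytes are killed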; details: P. falciparum 3D7 stage III-V gametocytes, alamarBlue, 72 h; max response: stronger effect = lower value
How it was run: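 Stage III-V P. falciparum 3D7 gametocytes, 20,000 per well, were exposed to compounds for 72 h at 37C, 5% CO2. AlamarBlue was then added for 24 h and viability was read as fluorescence at Ex 525/Em 598 nm.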

[9] = qHTS assay for small molecule agonists of the antioxidant response element (ARE) signaling pathway measured by Nrf2-dependant transcriptional activity - cell viability counter screen (AID 720653; active means well fitted curve in the direction sought with a large enough effect in the repeat runs; an effect the other way counts as inactive or inconclusive); details: ARE-bla HepG2 viability, CellTiter-Glo ATP luminescence, 16 h; max response: stronger effect = lower value
How it was run: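 Cytotoxicity counter screen: intracellular ATP quantified by CellTiter-Glo luminescence in the same ARE-bla HepG2 plates, after 16 h compound exposure and a 2 h beta-lactamase substrate step.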

Chain of Arylsulfatase A (Homo sapiens) (P15289 whole entry, looked up): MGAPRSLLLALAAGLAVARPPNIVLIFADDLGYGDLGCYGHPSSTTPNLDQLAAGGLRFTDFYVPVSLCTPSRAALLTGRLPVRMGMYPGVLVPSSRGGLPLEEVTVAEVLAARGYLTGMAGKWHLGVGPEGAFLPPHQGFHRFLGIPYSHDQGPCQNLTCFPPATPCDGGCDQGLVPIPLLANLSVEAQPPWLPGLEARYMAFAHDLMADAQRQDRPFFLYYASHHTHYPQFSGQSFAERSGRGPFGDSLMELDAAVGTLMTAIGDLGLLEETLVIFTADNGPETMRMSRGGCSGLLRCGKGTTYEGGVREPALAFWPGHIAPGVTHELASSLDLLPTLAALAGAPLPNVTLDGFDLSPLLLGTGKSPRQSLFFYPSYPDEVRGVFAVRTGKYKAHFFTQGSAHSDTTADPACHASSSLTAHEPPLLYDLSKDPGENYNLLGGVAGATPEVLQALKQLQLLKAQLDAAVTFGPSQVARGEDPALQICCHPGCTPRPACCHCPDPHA
T1 sequence (P35557 whole entry, looked up): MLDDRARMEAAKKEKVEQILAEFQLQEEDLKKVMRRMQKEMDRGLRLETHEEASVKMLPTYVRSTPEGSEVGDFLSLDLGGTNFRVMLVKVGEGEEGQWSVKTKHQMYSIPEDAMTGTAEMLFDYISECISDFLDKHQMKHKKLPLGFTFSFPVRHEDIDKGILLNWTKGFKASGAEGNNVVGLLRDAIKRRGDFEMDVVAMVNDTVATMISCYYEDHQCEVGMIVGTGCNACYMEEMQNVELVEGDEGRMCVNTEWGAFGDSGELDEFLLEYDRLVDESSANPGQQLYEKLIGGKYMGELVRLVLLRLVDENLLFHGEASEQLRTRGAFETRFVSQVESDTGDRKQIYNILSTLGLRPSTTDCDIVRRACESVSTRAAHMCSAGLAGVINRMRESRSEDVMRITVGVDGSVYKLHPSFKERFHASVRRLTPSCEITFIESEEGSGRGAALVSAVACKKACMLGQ
T1 sequence (Q14397 whole entry, looked up): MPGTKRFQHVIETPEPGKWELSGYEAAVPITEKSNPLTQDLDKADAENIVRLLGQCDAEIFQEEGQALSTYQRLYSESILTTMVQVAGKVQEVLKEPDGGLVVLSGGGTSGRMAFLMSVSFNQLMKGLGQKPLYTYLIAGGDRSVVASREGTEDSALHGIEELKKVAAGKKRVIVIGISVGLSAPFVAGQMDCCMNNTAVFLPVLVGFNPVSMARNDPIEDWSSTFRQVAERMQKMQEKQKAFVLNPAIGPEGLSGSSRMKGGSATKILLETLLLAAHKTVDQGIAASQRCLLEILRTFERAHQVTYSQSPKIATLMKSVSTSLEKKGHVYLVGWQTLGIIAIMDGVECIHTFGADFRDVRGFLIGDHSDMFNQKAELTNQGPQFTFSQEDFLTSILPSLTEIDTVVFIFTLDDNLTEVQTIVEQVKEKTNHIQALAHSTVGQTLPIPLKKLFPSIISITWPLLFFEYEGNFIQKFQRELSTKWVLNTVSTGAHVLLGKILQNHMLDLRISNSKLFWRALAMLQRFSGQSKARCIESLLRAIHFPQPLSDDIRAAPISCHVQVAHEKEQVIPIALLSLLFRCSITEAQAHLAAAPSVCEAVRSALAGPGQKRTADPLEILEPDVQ

Row | SMILES | Potency [1] | Potency [2] | Potency [3] | Potency [4] | outcome [5] | Potency [6] | Potency [7] | max response [8] | Potency [8] | max response [9] [%]
1 | C#C[C@]1(O)CC[C@H]2[C@@H]3CCC4=Cc5oncc5CC4(C)[C@H]3CCC21C (stereo partly drawn) | inactive | inactive | inactive | inactive | inactive | inactive | inactive | 25.1% | – | –
2 | CN1CCc2cccc3c2C1Cc1ccc(O)c(O)c1-3 (stereo not drawn) | inactive | inactive | inactive | inactive | inactive | inactive | inactive | – | 562 nM (active) | –
3 | Nc1nc(Cl)nc2c1ncn2[C@@H]1O[C@H](CO)[C@@H](O)[C@H]1O | inactive | inactive | inactive | inactive | inactive | inactive | inactive | 6.66% | – | –
4 | O=C(O)[C@@H]1C[C@@H](C(=O)O)N1 | inactive | inactive | inactive | inactive | inactive | inactive | inactive | 6.85% | – | –
5 | CCCN(CC1CC1)c1nc(C)nc(Nc2c(Cl)cc(Cl)cc2Cl)c1Cl | inactive | inactive | inactive | inactive | inactive | inactive | inactive | 18.2% | – | –
6 | CCOC(=O)C1=C(C)NC(C)=C(C(=O)OCC)C1c1c(F)c(F)c(F)c(F)c1F | inactive | inactive | 4110 nM (active) | inactive | inactive | inactive | inactive | 17% | – | –
7 | O=[N+]([O-])c1ccc(CSc2ncnc3c2ncn3[C@@H]2O[C@H](CO)[C@@H](O)[C@H]2O)cc1 | inactive | inactive | inactive | inactive | inactive | inactive | inactive | 17.7% | – | –
8 | Nc1nc(Nc2ccccc2)nc2c1ncn2[C@@H]1O[C@H](CO)[C@@H](O)[C@H]1O | inactive | inactive | inactive | inactive | inactive | inactive | inactive | 17.1% | – | –
9 | C=C[C@@H]1CN2CC[C@@H]1C[C@H]2[C@H](O)c1ccnc2ccc(OC)cc12 | inactive | inactive | inactive | inactive | inactive | inactive | inactive | – | 296 nM (active) | –
10 | NC(CCCP(=O)(O)O)C(=O)O (stereo not drawn) | inactive | inactive | inactive | inactive | inactive | inactive | inactive | 8.77% | – | –
11 | CCCCCCCCCCCCCCCCCCNC(=O)OCC(COP(=O)([O-])OCC[n+]1ccsc1)OC (stereo not drawn) | inactive | inactive | inactive | inactive | inactive | inactive | inactive | 12.3% | – | –
12 | O=Nc1ccc2oc(=O)ccc2c1 | inactive | inactive | inactive | inactive | inactive | inactive | inactive | – | 1780 nM (active) | –
13 | C=CC(=O)c1ccc(CCCCCC)cc1 | inactive | inactive | inactive | inactive | inactive | inactive | inactive | 6.31% | – | –
14 | C=CC(N)CCC(=O)O (stereo not drawn) | inactive | inactive | inactive | inactive | inactive | inactive | inactive | -1.49% and -10.7% | – | –
15 | N#C/C(=C\c1ccc(O)c(O)c1)C(=O)NCCCc1ccccc1 | inactive | inactive | inactive | inactive | inactive | inactive | inactive | 8.54% | – | –
16 | NCCCS(=O)(=O)O | inactive | inactive | inactive | inactive | inactive | inactive | inactive | 2.49% | – | –
17 | CC(C)Cc1ccc([C@H](C)C(=O)O)cc1 | inactive | inactive | inactive | inactive | inactive | inactive | inactive | -6.28% and 20.5% | – | –
18 | CC12C(=O)OC(=O)C1(C)C1CCC2O1 (stereo not drawn) | inactive | inactive | inactive | inactive | inactive | inactive | inactive | 3.18% | – | –

Row | SMILES | Potency [1] | Potency [2] | Potency [3] | Potency [4] | outcome [5] | Potency [6] | Potency [7] | max response [8] | Potency [8] | max response [9] [%]
19 | O=C(O)[C@@H]1C[C@H](C(=O)O)N1 | inactive | inactive | inactive | inactive | inactive | inactive | inactive | -2.93% | – | –
20 | COc1cccc(OC)c1OCCNCC1COc2ccccc2O1 (stereo not drawn) | inactive | inactive | inactive | inactive | inactive | inactive | inactive | 16.7% | – | –
21 | Cc1nc2sccn2c(=O)c1CCN1CCC(=C(c2ccccc2)c2ccc(F)cc2)CC1 | inactive | inactive | inactive | inactive | inactive | inactive | inactive | 35.1% | – | –
22 | CCNC(=O)[C@H]1O[C@@H](n2cnc3c(N)nc(NCCc4ccc(CCC(=O)O)cc4)nc32)[C@H](O)[C@@H]1O | inactive | inactive | inactive | inactive | inactive | inactive | inactive | -4.57% | – | –
23 | Nc1nc(SCc2ccc([N+](=O)[O-])cc2)c2ncn([C@@H]3O[C@H](CO)[C@@H](O)[C@H]3O)c2n1 | inactive | inactive | inactive | inactive | inactive | inactive | inactive | 22.6% | – | –
24 | CNCC[C@H](Oc1ccc(C(F)(F)F)cc1)c1ccccc1 | – | inactive | inactive | inactive | inactive | inactive | inactive | – | – | –
25 | CSc1ccccc1N1CCN(CCCCCC(=O)NC2CCCc3ccccc32)CC1 (stereo not drawn) | inactive | inactive | inactive | inactive | inactive | inactive | – | 6.9% | – | –
26 | O=C(/C=C/c1ccc(O)cc1)c1ccc(O)cc1O | – | inactive | inactive | inactive | inactive | inactive | inactive | – | – | –
27 | C#CCN1C(C)=C(C(=O)OC)C(c2cccc([N+](=O)[O-])c2)C(C(=O)OCC)=C1C (stereo not drawn) | inactive | inactive | – | inactive | inactive | inactive | inactive | – | – | –
28 | Oc1ccccc1O | inactive | inactive | inactive | – | inactive | inactive | inactive | – | – | -28.6
29 | CN1[C@@H](CC(=O)c2ccccc2)CCC[C@H]1C[C@H](O)c1ccccc1 | – | inactive | inactive | inactive | inactive | inactive | – | – | – | –
30 | OC[C@H]1O[C@@H](n2cnc3c(Nc4ccccc4)ncnc32)[C@H](O)[C@@H]1O | inactive | inactive | inactive | – | inactive | inactive | inactive | -5.57% | – | –
31 | O=C(O)CNC(=O)C(CS)Cc1ccccc1 (stereo not drawn) | – | inactive | inactive | inactive | inactive | inactive | – | – | – | –
32 | COc1cc(SC)ccc1C(=O)N1CCC(Cc2ccccc2)CC1 | inactive | inactive | inactive | inactive | inactive | inactive | – | 12.7% | – | –
33 | O=C(O)CC[C@@H](C(=O)O)N1C(=O)c2ccccc2C1=O | inactive | inactive | inactive | inactive | inactive | inactive | – | -10.9% | – | –
34 | Nc1ncnc2c1c(I)cn2[C@@H]1C[C@H](N)[C@@H](O)[C@H]1O | inactive | inactive | – | 20600 nM (active) | inactive | inactive | inactive | 12.6% | – | –
35 | CC(C)NC[C@H](O)COc1cccc2[nH]ccc12 | inactive | inactive | inactive | – | – | – | – | 4.63% | – | –
